By inhibition is commonly meant the drop in the measured response relative to a control, in per cent.

Structures are written as SMILES. The list shows a part of the results. Calls of active or inactive are those of the source. Rule as the data show it: active = inhibition above about 32%; inactive = the rest.

These results are taken from PubChem BioAssay AID602139 (NMMLSC, 2011).

In this experiment the test system is Botulinum neurotoxin type A light chain protease (Clostridium botulinum A str. ATCC 3502). As to the kind of experiment: inhibition of botulinum toxin A LC protease – biochemical, flow cytometry, cherry pick 1, confirmation (AID 602139). The settings on record: multiplex microsphere protease assay, at 10 µM, stronger effect = higher value.
Turning to `Cc1ccc(C(=O)COc2cccc(NC(=O)c3ccco3)c2)cc1`, the inhibition was -0.4% (inactive). The same measure for `CC(=O)Nc1ccc(Oc2ccc3c(c2)C(=O)NC3=O)cc1`: 0.3% (inactive); for `Clc1ccc(-c2ncc3ccccn23)c(Cl)c1`: 2.4% (inactive); for `COc1ccccc1C1CCN(C(=S)Nc2ccc(Br)cc2)CC1`: 0.8% (inactive). Regarding `Cc1cccc2cc3c(N)c(C(=O)N4CCCc5ccccc54)sc3nc12`, the inhibition is 16.3% (inactive). As for `Cc1onc(-c2ccccc2Cl)c1C(=O)NCCn1ccc2ccccc21`, the figure is 2.7% (inactive); as for `CC1CCc2c(sc3nc4n(c(=O)c23)CCS4)C1` (configuration not stated), 0.4% (inactive). On to `COc1ccc(N(CC(=O)NCCSCc2cccc(Cl)c2)S(C)(=O)=O)cc1`, for which the inhibition was 1% (inactive). As for `Cc1ccc2[nH]cc(CCNC(=O)C3CCCCC3)c2c1`, the inhibition is -0.1% (inactive). Turning to `CC1CCN(C(=O)c2ccc(S(=O)(=O)Cc3cc(F)ccc3F)c([N+](=O)[O-])c2)CC1`, the inhibition was 0.4% (inactive). In the case of `CC(C)Cc1nnc(NC(=O)CCC(=O)Nc2ccc3cn[nH]c3c2)s1`, the inhibition is -0.8% (inactive).

With `CCOCCn1c(-c2ccccc2)nc2ccccc21`, the inhibition is -0.1% (inactive). As for `CCN1CCN(C(C(=O)NC2CCCC2)c2cc3c(cc2[N+](=O)[O-])OCO3)CC1` (configuration not stated), the figure is -0.8% (inactive). In the case of `COc1ccccc1CNC(=O)C1Cc2ccccc2C(=O)O1` (configuration not stated), the inhibition is -0.4% (inactive).

Turning to `CCOc1ccc(NC(=O)CC(Cc2ccc(Cl)cc2)C(=O)O)cc1` (configuration not stated), the inhibition was -0.4% (inactive). Regarding `OC(c1ccc(Cl)cc1)C(CN1CCOCC1)c1ccccc1` (configuration not stated), the inhibition is 2.5% (inactive). With `COc1ccccc1-n1c(-c2cc(-c3ccco3)[nH]n2)n[nH]c1=S`, the inhibition was 1.5% (inactive).

For the compound `CCCN1C2CCCC1CC(NC(=O)c1cccc(OC)c1)C2` (configuration not stated), the inhibition was 0.4% (inactive). On to `Nc1ccccc1Sc1cc(Cl)nnc1Cl`, for which the inhibition was -0.2% (inactive).

With `COc1ccc(C(=O)Nc2nc(-c3ccc(OC)cc3)c(-c3ccc([N+](=O)[O-])cc3)s2)cc1`, the inhibition was 15.9% (inactive). As for `O=C(Nc1nnc(CCc2ccccc2)s1)C1CCCO1` (configuration not stated), the inhibition is -0.5% (inactive). As to `COc1ccc(Br)cc1CNCCc1cccc(Cl)c1`, the inhibition is 1.5% (inactive).
